These results are taken from PubChem BioAssay (NCI).

This is part of a sample that, as a whole, favours compounds with a hit. Of some 83,000 tested, about 20% had one in any assay.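 In brief: 96-well plates, 48 h treatment, single concentration, percent growth endpoint.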 Unmarked numbers belong to inactive results. The source made the active and inactive calls.

For this assay, the system named is ACHN renal. Nature of the assay: NCI-60 one-dose screen, 48 h (100 = growth as untreated, 0 = no growth, -100 = all killed). Particulars: 10 µM unless noted. The method, then: Growth inhibition of the ACHN human tumor cell line is measured as a screen for anti-cancer activity. Cells are grown in 96 well plates and exposed to the test compound for 48 hours. Compounds are tested at a single concentration, which is 10^-5 M for most compounds. The reported endpoint is percent growth (GI% or GIPRCNT), where numbers from 0 - 100% represent growth inhibition, and numbers from -100% - 0 represent cell death. For example, a value of 40 represents 60% growth inhibition. A value of 0 means no net growth occurred over the course of the experiment. A value of -40 indicates 40% of cells at the beginning of the experiment died by the end of the experiment. A value of -100 means all cells are dead at the end of the experiment.
NCI-60 Human Tumor Cell Lines Screen was performed using the standard one-dose NCI protocol, which is described in more detail at https://dtp.cancer.gov/discovery_development/nci-60/default.htm.
Compounds with GIPRCNT values below 10 were considered active. Activity score was based on GIPRCNT using the following formula: […]
Score is 0 for GIPRCNT values of 100 or above, 50 for GIPRCNT values of 0, and 100 for GIPRCNT values of -100.
Turning to `O=c1nc(Nc2nc3ccccc3s2)[nH]c(=O)c2ccccc12`, the growth is 89.8%.

As to `O=C1/C(=C/c2ccc(C(F)(F)F)cc2)COc2ccc(O)c(O)c21`, the growth was -57.6% (active).

Consider `COc1cc2cc(NCc3ccc(OC(F)F)cc3)nc(C)c2cc1OC`, for which the growth was 69.5%.

On to `CCCCCSB(SCCCCC)c1ccccc1`, for which the growth is 105%.

`CCn1cc(C(=O)N/N=C/c2ccc(Br)cc2)c(=O)c2cc(F)c(N3CCNC(C)C3)c(F)c21` (stereo not given): the growth was 88.8%.

As for `COc1ccc(OC)c(Nc2nnc(-c3ccc(Cl)cc3)o2)c1`, the growth is 30.8%.

With `COc1ccc(C2CC(c3ccc4c(c3)OCO4)=Nc3c(N)ncnc3N2)cc1` (stereo not given), the growth was 101%.

With `CCCCN1C(=O)/C(=c2\sc3n(c2=O)NC2C(N=3)N(CC)C(=O)N2CC)c2ccccc21` (stereo not given), the growth is 48.4%.

Take `COc1ccc(C2CC(c3ccc(Nc4nc(Nc5ccc(F)cc5)nc(Nc5ccc(F)cc5)n4)cc3)=NN2C(C)=O)cc1` (stereo not given): the growth is 84.5%.

Regarding `CCCCSCC(=O)c1ccccc1`, the growth was 101%.

Take `C=C1C(=O)O[C@H]2[C@H]1CC/C(COC(=O)c1cc3cc(F)ccc3[nH]1)=C\CC[C@@]1(C)O[C@@H]21`: the growth is -88.5% (active).

Regarding `CC1O[C@@H]2C[C@@](O)([C@H]1O)n1c3ccccc3c3c4c(c5c6ccccc6n2c5c31)C(=O)NC4=O` (stereo not given in full), the growth was 19.3%.

Turning to `CCOC(=O)Cn1c(=O)c2c3ccccc3n(C)c2n2nnc(-c3ccccc3)c12`, the growth is 91.8%.

Consider `COc1ccc(Cn2cc(C(=O)N=Nc3c(O)[nH]c4c(Cl)cccc34)nn2)cc1`, for which the growth was 111%.

`NS(=O)(=O)c1ccc(N/C=C/C(=O)c2cc3ccccc3oc2=O)cc1`: the growth was 99.7%.

With `CCCCCCCC/C=C\CCCCCCCCOc1ccc(CC(=O)NCC[N+](C)(C)C)cc1`, the growth was 60.8%.

As to `N#CCC1=NC(c2cccs2)=Nc2ccccc2S1`, the growth is 98.2%.

As to `COc1ccc(Cc2nnc(Nc3nc4ccccc4s3)s2)cc1`, the growth was 97.2%.

For `C#CCOc1cccc(-c2ncc3cc(NC(=O)CCl)ccc3n2)c1`, the growth was -87.2% (active).

As for `COc1cc(Nc2ncccc2NC(=O)c2cn(Cc3cccc(Oc4ccccc4)c3)nn2)cc(OC)c1`, the growth is 86.1%.

With `CCCCn1sc(=O)n(Cc2ccc(CNC(=O)OCc3ccc4c(Br)cc(Br)c(O)c4n3)cc2)c1=O`, the growth is 33.6%.

On to `O=C1CCC(C(=O)NN(c2ccccc2)c2ccccc2)N1` (stereo not given), for which the growth is 103%.

For `COc1ccc(C(C)=O)cc1S(N)(=O)=O`, the growth was 102%.

Take `CCn1cc(C2=C(c3cn(C)c4ncccc34)C(=O)NC2=O)c2cccnc21`: the growth was 74.7%.

For the compound `O=C(CN1CCN(c2cc3c(cc2F)c(=O)c(C(=O)O)cn3C2CC2)CC1)N/N=C/c1ccncc1`, the growth is 99.6%.

Consider `CCN1C(=S)N(CC)C2C1NC(=S)N2/N=C/C=C/c1ccccc1OC` (stereo not given), for which the growth is 33.7%.

Take `Cc1ccc(C)c(-n2c(-c3ccc(Br)cc3)csc2=NC(=O)c2ccccc2F)c1`: the growth is 52.9%.

`O=C(Nc1ncc(Cc2ccccc2Cl)s1)c1cccs1`: the growth is 73.2%.

Take `C=CCn1c(SCC(=O)Nc2ccc(C(=O)/C=C/c3ccc(OC)cc3)cc2)nnc1-c1ccccc1`: the growth was 92.5%.

Consider `CCSC1=CC(=O)c2ccccc2C1=O`, for which the growth is 3.01% (active).

With `C[C@@H]1CC[C@@]2(OC1)O[C@H]1C[C@H]3[C@@H]4CC=C5C[C@@H](O[C@@H]6O[C@H](CO)[C@@H](O[C@@H]7O[C@@H](CO)[C@H](O)[C@H]7O)[C@H](O)[C@H]6O[C@@H]6O[C@@H](C)[C@H](O)[C@@H](O)[C@H]6O)CC[C@]5(C)[C@H]4CC[C@]3(C)[C@H]1[C@@H]2C`, the growth is -98.3% (active).

Regarding `CC(C)C[C@@H](C(=O)N[C@H](C(=O)OC1CCCC1)c1ccccc1)[C@H](O)C(=O)NO`, the growth was 85.9%.

Consider `CCCCCCCCn1ccc2cc(NC(=O)Cn3cc(CN4CCN(CC)CC4)nn3)ccc21`, for which the growth was 111%.

Regarding `COc1cccc(/C=C/C(=O)c2cc3c(N)c(C(=O)Nc4ccccc4C)sc3nc2C)c1`, the growth is 56.1%.

`Oc1c(CN2CCCC2)cc(COCc2ccccc2)c2cccnc12`: the growth is 6.14% (active).

For the compound `CCN(CC)CCCNCc1cc(-c2ccccc2)nc2cc(Cl)ccc12`, the growth was 66.2%.

`O=C1NC(=Nc2ccc(O)cc2)S/C1=C\c1cccs1`: the growth was 30.3%.

Regarding `O=C(CSc1nnc2sc(Nc3cccc(Cl)c3)nn12)c1ccc(F)cc1`, the growth is 96%.

For the compound `CNCc1cccc2c1OCCOCCN(C)C(=O)CN(C)S(=O)(=O)c1ccc(cc1)-c1cnc(N)c(n1)C(=O)N2`, the growth was -2.97% (active).

On to `CCN(CC)CCN(CCN(CC)CC)c1ccccc1`, for which the growth was 95.7%.
